# VACV mCherry inh: vaccinia inhibition (mCherry reporter); Vaccinia virus mCherry reporter infection, fluorescence; Potency, µM (highest dose often 36.5 µM), without a hit: top-dose activity change, negative = inhibition, most hits filed as inhibitors; 0.63% of 310,000 active; AID 720579; calls by dose curve; tested in A549 cells; note: % is set by controls: 0 for no effect and ±100 for the full control effect; nearly all actives have a fitted effect of over 35% in size
# VACV Venus inh: vaccinia inhibition (Venus reporter) | Vaccinia virus Venus reporter expression, fluorescence | Potency, µM (highest dose often 36.5 µM), for the others: at the highest dose activity change, negative = inhibition, hits mostly inhibitors | 0.46% of 330,000 active | AID 720580; calls by dose curve; tested in A549 cells; note: % is set by controls: 0 for no effect and ±100 for the full control effect; nearly all actives have a fitted effect of over 30% in size
# AmpC no deterg: AmpC beta-lactamase inhibition without detergent. P00811. AmpC nitrocefin hydrolysis, absorbance 480 nm, 0.0001% Triton. Potency, µM (titrated, usually from 57.1 µM), for the others: at the highest dose activity change, negative = inhibition, most hits filed as inhibitors. 0.52% of 330,000 active. AID 485341;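 note: plate controls were no compound for no effect and no enzyme for full effect; nearly all actives have a fitted effect of over 20% in size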
# Target sequence (P00811 whole entry, looked up): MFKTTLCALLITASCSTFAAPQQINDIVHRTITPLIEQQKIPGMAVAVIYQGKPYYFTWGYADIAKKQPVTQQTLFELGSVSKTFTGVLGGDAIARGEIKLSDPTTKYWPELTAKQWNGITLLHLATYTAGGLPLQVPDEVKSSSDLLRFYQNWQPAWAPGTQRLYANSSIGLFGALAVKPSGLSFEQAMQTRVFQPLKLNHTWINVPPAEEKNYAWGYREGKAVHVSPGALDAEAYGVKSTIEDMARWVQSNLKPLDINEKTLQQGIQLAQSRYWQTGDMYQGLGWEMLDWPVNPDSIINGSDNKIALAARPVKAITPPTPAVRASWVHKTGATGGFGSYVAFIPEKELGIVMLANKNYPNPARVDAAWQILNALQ
#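 20 mM phosphate pH 7.0 + 0.01% (detergent screen) or 0.0001% Triton X-100; 5.3 nM AmpC reagent; cpd preinc 15 min RT; nitrocefin (800 uM stock) to start; A480 q20 s × 4 min; Activity was normalised to no-enzyme and no-compound control wells.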
# AmpC detergent: blocks E. coli AmpC beta-lactamase in detergent assay; P00811; AmpC hydrolysis of nitrocefin, absorbance 480 nm, 0.01% Triton; Potency, µM (top dose mostly 114 µM), for the others: top-dose activity change, negative = inhibition, usual class: inhibitors; 0.041% of 370,000 active; AID 485294;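 note: 0% = no-compound wells and -100% = no-enzyme wells; nearly all actives have a fitted effect of over 25% in size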
#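 20 mM phosphate pH 7.0 + 0.01% (detergent screen) or 0.0001% Triton X-100; 5.3 nM AmpC reagent; cpd preinc 15 min RT; nitrocefin (800 uM stock) to start; A480 q20 s × 4 min; Activity was normalised to no-enzyme and no-compound control wells.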
# SARS PLpro yeast: inhibitors of SARS-CoV papain-like protease in yeast; S. cerevisiae expressing SARS-CoV PLpro, growth rescue; Potency, µM (titrated, usually from 32.9 µM), for the others: at the top dose activity, positive = growth rescue, hits mostly activators; 0.19% of 330,000 active; calls by dose curve; note: 0% is about no effect; nearly all actives have a fitted effect of over 55% in size
# An asterisk follows results filed as active; i = inactive; ? = inconclusive; . = no result given; [ ] = remark or other dose. Compounds with a hit are over-represented: about 1.3% of the library has one in this group of screens. Unless noted, calls come from the whole dose curve; as a rule, active = well fitted curve in the direction sought with a large enough effect; inconclusive = small, poorly fitted or top-dose-only effect, or another doubt; inactive = no such curve, though single readings can be large; an effect the other way counts as inactive or inconclusive. Potency is the fitted concentration of half-maximal effect.
SMILES,VACV mCherry inh,VACV Venus inh,AmpC no deterg,AmpC detergent,SARS PLpro yeast
CN(C)c1ccc(NC2=C(Cl)C(=O)c3ccccc3C2=O)cc1,?,11.2µM*,-14.2%,?,-0.3%
Cc1sc2nc(CN(Cc3cccs3)C(=O)NC3CCCCC3)[nH]c(=O)c2c1C,-28.3%,?,-8.9%,35.5µM*,-9.8%
O=C(CSc1nc2ccccc2c(=O)[nH]1)Nc1ccc([N+](=O)[O-])cc1,?,20µM*,-24.0%,.,-10.6%
CS(=O)(=O)c1ncc(Cl)c(C(=O)N(Cc2ccc(Cl)cc2)Cc2ccco2)n1,?,15.8µM*,.,-8.9%,.
CCc1cc(C(=O)NCC2Cc3cc(-c4ccccc4C(C)=O)ccc3O2)no1 (configuration not stated),-12.8%,-1.9%,.,.,.
OC(c1cccnc1)c1ccc2c(c1)CN(Cc1cn(-c3ccccc3)nc1-c1ccccc1)CCO2 (configuration not stated),-13.0%,4.3%,.,.,.
CCN(CC)c1ccc(NC(=O)Nc2ccc(C(C)=O)cc2)cc1,-23.6%,-13.1%,0.282µM*,2.8%,-3.8%
C=CCn1c(O)c(C(C)=NCc2cc(OC)cc(OC)c2)c(=O)[nH]c1=O,8.91µM*,5.01µM*,25.8%,6.0%,-6.9%
Cc1cccc(NC(=O)c2cc([N+](=O)[O-])ccc2Cl)c1O,-5.8%,-7.8%,-30.9%,0.3%,-0.4%
O=C(Cn1c(CO)nc2ccccc21)NCCc1ccc(F)cc1,i,-6.2%,1.8%,-0.4%,3.5%
Cc1ccc(C)c(NC(=O)CSc2nnc(-c3ccccc3)o2)c1,5.7%,-3.4%,39.8µM*,?,-0.3%
Cc1cc(C)cc(N2C(=O)CS(=O)(=O)C23C(=O)N(Cc2ccc(F)cc2)c2ccc(C)cc23)c1 (configuration not stated),-0.7%,-5.6%,.,15.9%,.
COc1cc([C@@H]2c3cc4c(cc3C(O[C@@H]3O[C@@H]5COC(c6cccs6)O[C@H]5[C@H](O)[C@H]3O)C3COC(=O)[C@@H]32)OCO4)cc(OC)c1O (some centres not stated),2µM*,?,.,.,.
COc1ccc(CN2Cc3ccccc3OC(c3ccccc3OC)C2)cc1O (configuration not stated),-25.1%,-19.7%,.,.,.
CCOc1ccc(CCNC(=O)CSc2nnnn2-c2ccccc2Cl)cc1OCC,-13.2%,-11.6%,.,5.0%,.
Cc1cc(C)c(C(=O)CSc2nc3ccccc3c(=O)[nH]2)cc1C,i,-6.1%,17.8µM*,?,-9.3%
Cc1ccc(-c2csc(-c3nc(-c4ccc(Br)s4)cs3)n2)cc1,-1.8%,-4.8%,.,-2.3%,.
CC(=O)N(C(C)=O)c1ncc2c([nH]c3ccccc32)c1C#N,11.2µM*,?,-3.1%,-7.5%,0.9%
CCc1ccc(N(C(=O)c2ccco2)C(C(=O)NC2CCCC2)c2ccncc2)cc1 (configuration not stated),-19.5%,-10.2%,17.9%,2.3%,-3.2%
O=C(Nc1ccncc1)c1ccc(Cl)c(S(=O)(=O)N2CCCCC2)c1,-4.4%,-19.6%,-10.2%,-0.7%,-7.5%
CCc1cc(C(=O)N/N=C/c2ccc(O)cc2O)c2ccccc2n1,1.12µM*,-22.9%,-55.6%,-1.5%,.
COc1cc(/C=N/NC(=O)c2ccc(-n3cccc3)cc2)ccc1O,?,?,14.1µM*,-13.6%,-3.9%
CC1(C)N=C(N)N=C(N)N1c1cccc(C#N)c1,2µM*,4.47µM*,.,.,.
CCOC(=O)/C(=C/c1ccc(OC(F)F)cc1)C1=Nn2c(nnc2-c2ccc(Cl)cc2)SC1,?,11.2µM*,.,.,.
O=C(NCC1CCCO1)C(=Cc1cccc([N+](=O)[O-])c1)C(=O)NCC1CCCO1 (configuration not stated),12.6µM*,?,-16.8%,-6.4%,-2.6%
SMILES,VACV mCherry inh,VACV Venus inh,AmpC no deterg,AmpC detergent,SARS PLpro yeast
CCN(c1ccccc1)S(=O)(=O)c1ccc(C(=O)N2CCN(c3ccccc3F)CC2)cc1,?,-28.4%,.,.,.
CCN(CC)S(=O)(=O)c1cccc(NC(=O)COC(=O)c2cc(C)oc2C)c1,-5.8%,-6.5%,-26.8%,?,-0.2%
COc1cc(N/N=C/c2ccc(N(C)C)cc2)ncn1,-6.9%,-10.4%,-8.2%,-2.9%,0.2%
CCOc1cc(C=C(C(=O)OC)C(=O)OC)ccc1OCc1ccc([N+](=O)[O-])cc1,.,10µM*,?,-1.0%,-0.2%
CCCCC#Cc1ccc(C(=O)NNC(=O)Nc2cc(Cl)cc(Cl)c2)o1,.,.,14.1µM*,5.4%,0.7%
COc1cc(-c2cc(C)c3c(OC)ccc(OC)c3n2)cc2c1OCCN(C(=O)C(C)c1n[nH]c(=O)c3ccccc13)C2 (configuration not stated),-11.3%,-3.6%,.,.,.
Cc1cc(OCC(=O)N(Cc2ccc(N(C)C)cc2)C2CCS(=O)(=O)C2)cc(C)c1Cl (configuration not stated),-12.4%,-6.4%,.,12.8%,.
C#CCOCCOCCOCCNc1nc(N2CCN(C(=O)CCCCCCCCCCNC(=O)[C@H]([C@@H](C)CC)n3cc(CCCCCN)nn3)CC2)nc(N2CCN(C(=O)CCCCCCCCCCNC(=O)[C@H]([C@@H](C)CC)n3cc(CCCCN=C(N)N)nn3)CC2)n1,.,.,307.1%,11.3%,8.7%
COc1cccc(CN2CCCC(c3nc(C)ncc3-c3ccc(F)cc3)C2)c1OC (configuration not stated),i,-16.9%,.,.,.
CCOC(=O)N1CCC(NC(=O)CN2C(=O)CSc3ncccc32)CC1,i,-2.8%,28.2µM*,8.0%,10.8%
O=C(COC(=O)c1n[nH]c2ccccc12)Nc1ccccc1,-12.4%,-6.2%,-21.6%,-2.4%,-3.2%
COc1c(-c2ccc(O)cc2)oc2cc(O)cc(O)c2c1=O,20µM*,?,-31.7%,1.7%,0.3%
O=C(c1ccc(C(F)(F)F)cc1)N(Cc1cc2ccc(F)cc2nc1N1CCOCC1)C1CC1,-5.3%,-0.6%,.,.,.
Clc1ccc2c(ccc[n+]2CCC2CCCCC2)c1,21.5%,-17.6%,.,.,.
NC(=O)NOCc1ccccc1,-8.1%,-12.5%,-7.7%,3.8%,2.7%
C=CCNc1nc(C(=O)OCC(=O)c2ccc(Cl)cc2)cs1,-13.5%,3.7%,-42.8%,-10.6%,-0.8%
CCN1CCCC1CNCc1cc2ccc(SC)cc2nc1-c1cc(OC)ccc1OC (configuration not stated),9.3%,27.4%,.,.,.
CCn1c(C)c(C)c2cc(C(=O)NCC(C)c3ccccc3)ccc21 (configuration not stated),-12.4%,-1.6%,.,7.0%,.
CN(C)c1ccc(C(=O)Nc2cccc(S(=O)(=O)N3CCCC3)c2)cc1,.,.,28.2µM*,-15.3%,-0.1%
